Assay results as given in PubChem BioAssay (EPA / NIEHS).
Inconclusive results are not listed. The source made the active and inactive calls. How the source made its calls: active means hit-call score of the fitted dose curve at least 0.9, where 1 is the maximum; inconclusive means response in the unintended direction; inactive means score below 0.9.

biological target: Estrogen receptor (Homo sapiens) + Estrogen receptor beta (Homo sapiens) (UniProt P03372+Q92731); test: OT_ER_ERaERb_1440: Odyssey Thera (OT) 24-hour HEK293T Protein-Complementation Assay for Estrogen Receptor-alpha/-beta Homodimer (AID 2283356);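 further: hits raise reporter fluorescence and both agonists and antagonists give an increase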
Sequence (P03372 whole entry, looked up, the tested form may be a part): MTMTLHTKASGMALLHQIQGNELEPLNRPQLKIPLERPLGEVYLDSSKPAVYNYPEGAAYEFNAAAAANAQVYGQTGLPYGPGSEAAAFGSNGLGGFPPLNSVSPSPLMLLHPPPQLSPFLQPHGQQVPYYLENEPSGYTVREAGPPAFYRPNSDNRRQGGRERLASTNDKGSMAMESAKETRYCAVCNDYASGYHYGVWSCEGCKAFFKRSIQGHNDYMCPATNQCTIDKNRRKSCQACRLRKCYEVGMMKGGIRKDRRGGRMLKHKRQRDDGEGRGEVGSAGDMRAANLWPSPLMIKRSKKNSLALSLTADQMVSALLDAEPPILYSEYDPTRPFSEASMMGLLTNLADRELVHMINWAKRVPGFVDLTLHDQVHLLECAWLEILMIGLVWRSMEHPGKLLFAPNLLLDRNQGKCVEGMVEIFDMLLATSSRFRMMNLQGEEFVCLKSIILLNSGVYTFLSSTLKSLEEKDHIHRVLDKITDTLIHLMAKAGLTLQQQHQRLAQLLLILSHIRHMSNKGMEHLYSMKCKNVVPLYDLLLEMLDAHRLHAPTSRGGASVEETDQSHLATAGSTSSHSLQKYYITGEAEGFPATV
Sequence (Q92731 whole entry, looked up, the tested form may be a part): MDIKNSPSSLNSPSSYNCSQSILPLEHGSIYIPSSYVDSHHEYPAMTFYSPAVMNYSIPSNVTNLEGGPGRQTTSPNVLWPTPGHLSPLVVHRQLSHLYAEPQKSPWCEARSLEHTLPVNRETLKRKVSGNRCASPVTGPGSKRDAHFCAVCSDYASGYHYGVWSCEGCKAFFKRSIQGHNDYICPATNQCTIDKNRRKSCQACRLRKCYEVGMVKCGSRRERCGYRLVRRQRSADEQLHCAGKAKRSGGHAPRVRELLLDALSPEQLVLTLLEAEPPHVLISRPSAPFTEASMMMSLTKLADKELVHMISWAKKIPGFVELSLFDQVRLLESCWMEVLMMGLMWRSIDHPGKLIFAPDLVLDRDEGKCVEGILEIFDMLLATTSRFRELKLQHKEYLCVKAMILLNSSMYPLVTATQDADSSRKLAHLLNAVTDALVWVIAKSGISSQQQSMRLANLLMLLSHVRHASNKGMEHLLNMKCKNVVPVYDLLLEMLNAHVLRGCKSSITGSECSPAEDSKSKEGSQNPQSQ
Protocol: OT_ER_ERaERb_1440 is a cell-based assay that uses HEK293T, a human kidney cell line, with measurements taken at 24 hours after chemical dosing in a 384-well plate.OT_ER_ERaERb_1440 is one of one assay component(s) measured or calculated from the OT_ER_ERaERb_1440 assay. It is designed to make measurements of protein fragment complementation, a form of binding reporter, as detected with fluorescence intensity signals by Protein-fragment Complementation technology.Data from the assay component OT_ER_ERaERb_1440 was analyzed into 1 assay endpoint. This assay endpoint, OT_ER_ERaERb_1440, was analyzed in the positive analysis fitting direction relative to DMSO as the negative control and baseline of activity. Using a type of binding reporter, measures of receptor for gain-of-signal activity can be used to understand the binding at the pathway-level as they relate to the gene ESR1 and ESR2. Furthermore, this assay endpoint can be referred to as a primary readout, because the performed assay has only produced 1 assay endpoint. To generalize the intended target to other relatable targets, this assay endpoint is annotated to the nuclear receptor intended target family, where the subfamily is steroidal.
Protein-fragment complementation assay, or PCA, is a method for the identification and quantification of protein-protein interactions. In the PCA, the proteins of interest ("bait" and "prey") are each covalently linked to fragments of a third protein (e.g. DHFR, which acts as a "reporter"). Interaction between the bait and the prey proteins brings the fragments of the reporter protein in close proximity to allow them to form a functional reporter protein whose activity can be measured. The OT ER alpha / ER beta assay is a heterodimer PCA of the ligand binding domain (LBD) of ER alpha (amino acids 310-547) and human ER beta (amino acids 263-489) stably expressed in HEK293T cells. […] Fluorescent signal in the basal state of the assay is very low and is primarily punctuate and cytoplasmic. Modulation of this assay is quantified as an increase in mean fluorescence intensity in the nucleus (for agonists) or in the nucleus and cytoplasm (antagonists) relative to vehicle controls, and can be quantified on a high content imaging device or a laser scanning cytometer. The latter instrument is favored for this assay because of the rapid mode of data acquisition, the ability to acquire data from the entire cell population in a well (as opposed to a fraction of the well on the high content devices) and the larger dynamic range typically achieved with this instrument. To assess sensitivity of the ER alpha/ER beta LBD assay to ligand, cells were treated with the ER agonist 17- beta-estradiol (E2) in 10-point concentration- response format for 24 hours and monitored response on a laser scanning plate cytometer (Acumen eX3; TTP Lab Tech).

SMILES	outcome	AC50
CCCCOCCOCCOCCOCCO	inactive	–
NCCCN1CCOCC1	inactive	–
OCCOCCOCCOCCO	inactive	–
CCCCCCCCC	inactive	–
CC1COc2ccccc2N1C(=O)C(Cl)Cl (stereo unspecified)	inactive	–
CCN(CC)c1ccc2c(-c3ccccc3C(=O)O)c3ccc(=[N+](CC)CC)cc-3oc2c1	–	12 µM (active)
Cc1ccc(S)cc1	inactive	–
OCCN1CCNCC1	inactive	–
CC(C)c1cccc(O)c1	inactive	–
CC(=O)OCCOC(C)=O	inactive	–
CCC/C=C/C=O	inactive	–
CCCCCCCCCC=O	inactive	–
O=Nc1ccc(Nc2ccccc2)cc1	inactive	–
BrC1CCC(Br)C(Br)CCC(Br)C(Br)CCC1Br (stereo unspecified)	–	60.4 µM (active)
c1ccc(CCCc2ccccn2)cc1	inactive	–
CCCCc1ccc(N)cc1	–	39.6 µM (active)
CC(C)(N)CO	inactive	–
NC(=O)Nc1ccc(Cl)cc1	inactive	–
C=C(C)C(=O)O	inactive	–
CCCCCCCCCCCCCC(=O)O	inactive	–
CCCCCCCCC=O	inactive	–
